According to PubChem BioAssay AID2650 (Broad Institute, 2010):
About 320 (0.1%) of roughly 320,000 compounds were called active.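 How the source made its calls: active means more than half of replicates show inhibition above 20%; inconclusive means some but at most half of replicates above 20% inhibition; inactive means no replicate shows inhibition above 20%.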 For the sample, actives were picked, then their nearest neighbours and some compounds at random. Non-standard residues stand in square brackets, D forms with d. Residues, ends and D or L forms follow the SMILES beside them. ξ: configuration not given here. ξM = CSCCC(N)C(=O)O

The molecules below were run against Glycogen synthase kinase-3 alpha (Homo sapiens) (UniProt P49840) (assay: blockers of GSK3A enzyme activity – biochemical, luminescence, cell-free homogeneous, HTS, primary screen (AID 2650;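 further: GST-tagged GSK-3 alpha with peptide substrate and 25 µM ATP; 0% = DMSO neutral wells and 100% = GW8510 positive control wells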)). Conditions: GSK-3 alpha kinase, ADP-Glo luminescence, 60 min; at 10 µM; hits give high values.
Chain of Glycogen synthase kinase-3 alpha (Homo sapiens) (P49840 whole entry, looked up): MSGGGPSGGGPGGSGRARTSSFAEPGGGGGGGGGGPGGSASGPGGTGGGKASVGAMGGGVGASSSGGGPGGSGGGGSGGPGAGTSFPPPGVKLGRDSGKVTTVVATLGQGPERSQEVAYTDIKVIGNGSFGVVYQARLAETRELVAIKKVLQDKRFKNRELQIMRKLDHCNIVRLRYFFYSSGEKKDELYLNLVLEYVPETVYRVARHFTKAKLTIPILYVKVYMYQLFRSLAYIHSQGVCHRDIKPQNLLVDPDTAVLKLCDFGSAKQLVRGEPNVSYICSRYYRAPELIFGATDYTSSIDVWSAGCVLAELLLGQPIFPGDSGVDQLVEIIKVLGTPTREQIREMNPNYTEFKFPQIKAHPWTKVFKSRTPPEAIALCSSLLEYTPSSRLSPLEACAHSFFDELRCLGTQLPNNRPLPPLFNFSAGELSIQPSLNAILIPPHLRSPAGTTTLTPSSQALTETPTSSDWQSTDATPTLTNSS

inhibition, active:
N#Cc1c(N2CCCCC2)nc(N)c2c(N)nc(SCC(=O)O)cc12 71.9%
COCCNc1nc(N)c([N+](=O)[O-])c(NCCO)n1 53.1%

inhibition, inactive:
CCOc1ccc(CN2CCN(Cc3ccc(C)o3)CC2CCO)cc1 (stereo unspecified) -3.68%
Cc1ccc(-n2c(C)cc(/C=N/Nc3ccc([N+](=O)[O-])cn3)c2C)c(C)c1 0.104%
C=CCC[C@H](Cc1ccc(F)cc1)C(=O)OC[C@@H](NC(=O)[C@@H](CC=C)CC(=O)N[C@H](CO)Cc1ccccc1)C(C)(C)C -1.79%
COc1cc(OC)cc(-c2cc3ccc(F)cc3cn2)c1 -0.558%
COc1ccc(N=Nc2c(-c3ccc(OC)cc3)[nH]oc2=O)cc1 -3.99%
COC(=O)CNC(=O)C(CCSC)NC(C)=O (stereo unspecified) (Ac-[ξM]-Gly-OMe) -4.49%
CCN(CC)CCCNC(=O)CCn1nc(-c2ccc(Cl)cc2)ccc1=O -1.8%
Cc1cc(C)c(S(=O)(=O)n2cc(C(C)C(N)C(=O)O)c3ccccc32)c(C)c1 (stereo unspecified) -2.93%
COc1cccc(CNC(=O)C2CCCN(c3ncnc4c3nc3n4CCCCC3)C2)c1 (stereo unspecified) 0.554%
O=C(CSc1nc2ccccc2c(=O)n1Cc1ccc(F)cc1)NCC1CCCO1 (stereo unspecified) -2.48%
Cc1cccc(C)c1NC(=O)CS(=O)CC(=O)N1CCN(c2ccccc2)CC1 (stereo unspecified) -1.33%
O=C(Nc1ccccc1-c1nnn(CC(=O)N2CCCc3ccccc32)n1)c1cccc(Cl)c1 -2.04%
O=C(CN1CCC(O)(c2cccc(C(F)(F)F)c2)CC1)NCCc1ccccc1 -1.83%
CC(C)n1cnc2c(Nc3cccc(Cl)c3)nc(N(CCO)CCCO)nc21 9.71%
O=C(c1ccncc1)N1CCN(S(=O)(=O)c2cc(C(F)(F)F)cc(C(F)(F)F)c2)CC1 -4.58%
CC1CCCN(C(=O)CN2C(=O)c3ccccc3S2(=O)=O)C1 (stereo unspecified) -0.713%
Cc1cc(C)n(Cc2cnc(N3CCOCC3)s2)n1 -2.61%
COc1ccc(S(=O)(=O)N2CCN(C(C)C(=O)Nc3ccc(C(C)C)cc3)CC2)cc1 (stereo unspecified) 1.33%
FC(F)(F)COc1nc(N2CCCCC2)nc(N2CCNCC2)n1 -3.54%
CCn1c(SC(C)C(=O)Nc2ccc(N3CCOCC3)cc2)nnc1-c1ccco1 (stereo unspecified) -7.92%
COC(=O)C(C)Oc1ccc2c(c1)O/C(=C\c1cccc(Br)c1)C2=O (stereo unspecified) -0.218%
CCC1Nc2ncnc(N3CCN(c4ccccc4)CC3)c2N(Cc2ccc(Cl)cc2)C1=O (stereo unspecified) -3.36%
CCOC(=O)c1ccccc1NC(=O)COC(=O)CCC(=O)N1CCOCC1 8.47%
CCCc1nc2oc3c(=O)[nH]cnc3c2c2c1COC(C)(C)C2 3.6%
COc1ccc(CCNS(=O)(=O)c2cn(C)nc2C)cc1 2.55%
CCn1c(Cc2ccc(OC)cc2)nnc1SCC(=O)Nc1ccc(N2CCOCC2)cc1 -0.587%
CSCc1cc(N(C)C)nc(SCc2ccc(Cl)cc2Cl)n1 -5.57%
CN(C)Cc1c(O)ccc2c(=O)c(-c3ccccc3Cl)coc12 0.391%
COC(=O)[C@]1(Cc2ccccc2)N[C@H](CN(C)S(=O)(=O)c2ccc(F)cc2)[C@@H]2C(=O)N(Cc3ccccc3)C(=O)[C@@H]21 -4.02%
N#Cc1ccc(OCC(=O)NC(=O)NC2CCS(=O)(=O)C2)cc1 (stereo unspecified) 0.468%
O=C(Nc1ccccn1)C1CCN(S(=O)(=O)c2ccccc2)CC1 3.28%
O=C(OCC(=O)N1CCOCC1)c1ccc(N2CCOCC2)c([N+](=O)[O-])c1 1.5%
CC(=NNC(=O)c1ccc2nc[nH]c2c1)c1ccc(Br)cc1 0.652%
Cc1cc(C)c(C(=O)CSc2nc(C)cc(=O)[nH]2)c(C)c1 -3.36%
CSc1nccc(NC(=O)c2ccc(C(C)(C)C)cc2)n1 0.764%
COc1ccccc1CNC(=O)Cn1c(=O)oc2cc(Cl)ccc21 -2.27%
O=C(O)C1=CCCN(CCON=C(c2ccccc2)c2ccccc2)C1 -1.9%
N#CCc1c(C#N)c(N)nc(N2CCCC2)c1C#N 5.31%
O=C(NCc1cccs1)c1ccc(CS(=O)Cc2ccccc2Cl)o1 (stereo unspecified) 2.9%
